The target of assay [1] is Lysosomal acid glucosylceramidase (Homo sapiens) (UniProt P04062). Put plainly: Glucocerebrosidase-p2 (AID 348; in the data active = potency below about 10 µM; note: potency is the fitted concentration of half-maximal effect). The conditions noted are these: purified GBA, blue fluorogenic substrate, 40 min. Summed up: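 Compounds titrated from 0.6 nM upwards against 0.2 nM enzyme in pH 5.9 citric acid/KH2PO4, taurocholate, tween-20; blue fluorogenic substrate 80 uM, 40 min room temperature, stopped and read Ex 365/Em 440 for AC50.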
Sequence of Lysosomal acid glucosylceramidase (Homo sapiens) (P04062 whole entry, looked up): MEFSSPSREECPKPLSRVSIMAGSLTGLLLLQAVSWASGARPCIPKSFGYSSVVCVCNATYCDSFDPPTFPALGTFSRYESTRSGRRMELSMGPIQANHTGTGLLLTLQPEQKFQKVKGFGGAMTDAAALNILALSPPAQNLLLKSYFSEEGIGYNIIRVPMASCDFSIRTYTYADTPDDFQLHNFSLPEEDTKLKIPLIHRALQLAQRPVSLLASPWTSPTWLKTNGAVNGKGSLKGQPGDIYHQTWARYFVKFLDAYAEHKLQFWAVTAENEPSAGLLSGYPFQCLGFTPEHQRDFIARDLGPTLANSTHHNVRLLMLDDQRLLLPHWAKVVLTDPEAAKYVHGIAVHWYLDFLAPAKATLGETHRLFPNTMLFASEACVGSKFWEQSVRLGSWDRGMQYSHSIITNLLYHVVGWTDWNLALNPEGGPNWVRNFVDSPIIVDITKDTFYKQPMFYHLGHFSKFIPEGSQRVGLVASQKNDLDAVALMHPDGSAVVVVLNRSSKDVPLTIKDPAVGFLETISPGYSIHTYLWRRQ

Assay [2] in a line: AP1 Signaling Pathway (AID 357; active = well fitted curve in either direction with a large enough effect, not every such curve was filed as active; note: % is set by controls: 0 for no effect and ±100 for the full control effect). To be noted: ME-180 AP-1-bla reporter, EGF-induced, beta-lactamase ratio, 5 h; at 7.69 µM (top of the series) unless noted. An outline of the steps: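 Cells are seeded overnight, exposed to compound titrations and an EC50 level of EGF for 5 hours at 37 °C, then loaded with CCF4 dye for 2.5 hours. Beta-lactamase activity under the AP-1 element is read as a blue/green ratio.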

Assay [3] addresses Cytochrome P450 1A2 (Homo sapiens) (UniProt P05177). Put plainly: p450-cyp1a2 (AID 410; calls by dose curve; note: potency is the fitted concentration of half-maximal effect). To be noted: recombinant CYP1A2, luciferin-ME demethylation, luminescence; series mostly up to 57 µM. An outline of the steps:
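Human CYP1A2 (20nM) demethylated Luciferin-ME at its Km (100uM) in 100mM KPO4. After 10 min compound preincubation, NADPH regeneration ran the reaction 60 min at room temperature. Luciferin was read by luminescence, normalized to 57 uM furafylline.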

Assay [4] can be described thus: NFAT Signaling Pathway (AID 444; active = well fitted curve in either direction with a large enough effect, not every such curve was filed as active;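 note: carbachol stimulus at about its EC50 of 1 µM final; % is set by controls: 0 for no effect and ±100 for the full control effect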). The conditions noted are these: Jurkat NFAT-bla M1, carbachol, beta-lactamase ratio, 5 h; at 7.69 µM (top of the series) unless noted. An outline of the steps: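 Read-out: CCF4 FRET ratio (460 nm/530 nm) after 1 h RT dye loading, used for %activity and AC50 from titration series. Cells: Jurkat NFAT-β-lactamase/M1 line, treated with compound plus 1 uM carbachol for 5 h, 37 °C.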

Assay [5] is described as follows: Stat Signaling Pathway (AID 446; active = well fitted curve in either direction with a large enough effect, not every such curve was filed as active;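 note: ME-180 cervical cancer cells given 40 pM IL-6 alongside compound; SIE-controlled beta-lactamase reporter measured as 460/530 nm FRET emission ratio; % is set by controls: 0 for no effect and ±100 for the full control effect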). To be noted: ME-180 (cervical carcinoma) SIE beta-lactamase reporter, IL-6 stimulated, 5 h; at 7.69 µM (top of the series) unless noted. An outline of the steps: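 IL-6/STAT signaling read in ME-180 cells via an SIE beta-lactamase reporter. Stimulus was 40 pM IL-6 (its AC50) for 5 hrs, so both activation and inhibition register.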
In assay [6] the target is Glucocorticoid receptor (Homo sapiens) (UniProt P04150). Put plainly: GR-GFP Redistribution (AID 450;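 active = compounds whose dose series gives a full or clear partial fitted curve of increased nuclear translocation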; note: potency is the fitted concentration of half-maximal effect). To be noted: U2OS GR-GFP nuclear translocation, laser cytometry, 2 h.
Sequence of Glucocorticoid receptor (Homo sapiens) (P04150 whole entry, looked up, the tested form may be a part): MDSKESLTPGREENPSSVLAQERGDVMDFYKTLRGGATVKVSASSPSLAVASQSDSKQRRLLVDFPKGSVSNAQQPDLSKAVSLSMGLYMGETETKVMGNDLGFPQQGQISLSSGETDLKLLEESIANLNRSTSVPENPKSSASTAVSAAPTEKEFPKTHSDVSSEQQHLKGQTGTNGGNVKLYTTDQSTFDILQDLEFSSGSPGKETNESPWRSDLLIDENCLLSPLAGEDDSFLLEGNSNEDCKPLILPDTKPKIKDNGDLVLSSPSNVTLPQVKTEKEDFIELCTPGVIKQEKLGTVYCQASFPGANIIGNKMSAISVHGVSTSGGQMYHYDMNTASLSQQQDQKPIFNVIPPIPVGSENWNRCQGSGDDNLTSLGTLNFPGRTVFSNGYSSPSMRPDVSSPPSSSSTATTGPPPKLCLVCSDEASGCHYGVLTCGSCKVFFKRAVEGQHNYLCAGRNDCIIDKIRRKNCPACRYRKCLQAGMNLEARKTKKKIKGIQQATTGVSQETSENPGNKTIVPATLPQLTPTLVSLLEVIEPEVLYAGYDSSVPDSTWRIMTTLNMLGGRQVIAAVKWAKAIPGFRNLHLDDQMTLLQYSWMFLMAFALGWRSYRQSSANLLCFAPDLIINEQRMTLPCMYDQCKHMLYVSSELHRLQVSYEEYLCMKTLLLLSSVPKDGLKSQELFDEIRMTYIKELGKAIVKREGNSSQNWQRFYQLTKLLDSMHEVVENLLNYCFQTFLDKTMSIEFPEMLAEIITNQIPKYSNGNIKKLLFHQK
The target is the same in assay [7]. As to the kind of experiment: GR-EFC Redistribution (AID 451; calls by dose curve; note: potency is the fitted concentration of half-maximal effect). The conditions noted are these: CHO-K1 GR-EFC translocation, beta-gal luminescence, 2 h. An outline of the steps: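 Translocation of GR-ED fusion to nuclear EA restores b-gal, read by luminescence after 1 h room-temperature detection. Engineered CHO-K1 biosensor cells, 1,000/well, exposed 2 h at 37 C to titrations up to 46 uM final.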

The target of assay [8] is Mitogen-activated protein kinase 10 (Mus musculus) (UniProt Q61831). As to the kind of experiment: JNK3 AlphaScreen Assay (AID 530; active = well fitted curve in either direction with a large enough effect, not every such curve was filed as active;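 note: kinase came from lysate of stimulated human HepG2 cells; signal reports phosphorylation of biotinylated GST-cJun 1-79 at Ser73 with 10 µM ATP; % is set by controls: 0 for no effect and ±100 for the full control effect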). To be noted: JNK3 lysate, c-Jun phosphorylation; series mostly up to 57.1 µM. An outline of the steps: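 Room-temperature AlphaScreen kinase assay; pre-activated HepG2 lysate as JNK3 source, biotin-GST-cJun(1-79) substrate, 10 uM ATP, compound 15 min preincubation.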

The target of assay [9] is 3',5'-cyclic-AMP phosphodiesterase 4B (Homo sapiens) (UniProt Q07343). Put plainly: qHTS Assay for Inhibitors of PDE-IV (AID 607; active = well fitted activation curve with a large enough effect in the main read-out, with a control signal flat, not every such curve was filed as active; note: % of control where 0% means no effect). To be noted: HEK293 ACTOne CNG channel cells, membrane potential fluorescence; series mostly up to 22.9 µM. Summed up:
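Live HEK293 cells with a modified cyclic nucleotide-gated (CNG) channel report intracellular cAMP via membrane-potential dye fluorescence (ex 535/em 590 nm). Endogenous PDE-IV was targeted. Compounds were tested at up to 22.9 uM final; RO 20-1724 100 uM served as control.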

In assay [10] the target is Cytochrome P450 3A4 (Homo sapiens) (UniProt P08684). Put plainly: qHTS Assay for Inhibitors and Substrates of Cytochrome P450 3A4 (AID 884). Note: potency is the fitted concentration of half-maximal effect; nearly all actives have a fitted effect of over 50% in size. The conditions noted are these: recombinant CYP3A4, Luciferin-PPXE luminescence; series mostly up to 57.1 µM. An outline of the steps: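 20 nM human CYP3A4 with 25 uM Luciferin-PPXE (at KM) in 200 mM KPO4, preincubated 10 min with compound; NADPH regeneration started a 60 min RT reaction. Luciferin detected by luminescence, normalized to 57 uM ketoconazole as full inhibition.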
Sequence of Cytochrome P450 3A4 (Homo sapiens) (P08684 whole entry, looked up): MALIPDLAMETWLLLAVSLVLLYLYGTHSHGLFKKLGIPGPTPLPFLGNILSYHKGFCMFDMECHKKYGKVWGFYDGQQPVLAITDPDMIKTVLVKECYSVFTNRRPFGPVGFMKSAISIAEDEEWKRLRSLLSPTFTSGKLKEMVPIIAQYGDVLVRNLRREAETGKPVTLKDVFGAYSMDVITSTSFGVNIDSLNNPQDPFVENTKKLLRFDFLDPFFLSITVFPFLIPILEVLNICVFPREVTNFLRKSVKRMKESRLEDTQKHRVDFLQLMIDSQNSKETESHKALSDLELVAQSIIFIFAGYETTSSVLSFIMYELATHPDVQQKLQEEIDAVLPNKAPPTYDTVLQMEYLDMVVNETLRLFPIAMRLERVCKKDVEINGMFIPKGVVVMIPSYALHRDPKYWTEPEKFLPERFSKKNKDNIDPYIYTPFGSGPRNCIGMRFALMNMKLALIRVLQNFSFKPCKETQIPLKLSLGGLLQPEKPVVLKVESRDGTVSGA

Assay [11] shares this target. As to the kind of experiment: qHTS Assay for Activators of Cytochrome P450 3A4 (AID 885). Note: nearly all actives have a fitted effect of over 65% in size. The conditions noted are these: recombinant CYP3A4, Luciferin-PPXE luminescence, 60 min; series mostly up to 57.1 µM. An outline of the steps:
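Quantitative HTS format: compounds preincubated with 20nM human CYP3A4 and Luciferin-PPXE substrate at KM, reaction started by NADPH regeneration, stopped after 60 min, luciferase luminescence read 20 min later.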

Assay [12] is described as follows: qHTS Assay for Lipid Storage Modulators (AID 1519; calls by dose curve). To be noted: Drosophila S3 cells, BODIPY lipid droplet/cell ratio, laser cytometry, cells loaded with oleic acid; for activity change, negative = inhibition: at 57.5 µM (top of the series). An outline of the steps:
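Cells seeded at 5,000 per well were treated with compounds over a concentration series and loaded with oleic acid (400 uM, as added). Lipid droplet fluorescence (488 nm excitation, 500-530 nm channel) was read by laser-scanning cytometry and normalized to 20 uM Triacsin C.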

For assay [13], the target named is Dual specificity protein kinase CLK4 (Homo sapiens) (UniProt Q9HAZ1). Put plainly: qHTS Assay for Inhibitors of CDC-like Kinase 4 (Kinase-Glo Assay) (AID 1770). Note: nearly all actives have a fitted effect of over 65% in size. Note: potency is the fitted concentration of half-maximal effect. The conditions noted are these: recombinant Clk4, Kinase-Glo ATP depletion luminescence; series mostly up to 66.7 µM. An outline of the steps:
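Readout: Kinase-Glo luminescence from ATP left after a 4.5 h room-temperature reaction of 25 nM Clk4 with 100 uM RS peptide and 1 uM ATP (final). Buffer: 25 mM Tris pH 7.5, 10 mM MgCl2.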

Assay [14] shares this target. As to the kind of experiment: qHTS Assay for Inhibitors of CDC-like Kinase 4 (ADP-Glo Assay) (AID 1771). Note: nearly all actives have a fitted effect of over 70% in size. Note: potency is the fitted concentration of half-maximal effect. To be noted: recombinant CLK4, ADP-Glo luminescence; series mostly up to 80 µM. Summed up: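 Clk4 (25 nM) was incubated 1 hr at room temperature with 100 uM RS repeat peptide and 1 uM ATP in buffer with 2 mM MgCl2, 0.5 mM EGTA, 2.5 mM DTT. ADP formed was quantified by ADP-Glo luminescence.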

Assay [15] has the same target. As to the kind of experiment: qHTS Assay for Inhibitors of CDC-like Kinase 4 (ADP-FP Assay) (AID 1795). Note: % is set by controls: 0 for no effect and ±100 for the full control effect; nearly all actives have a fitted effect of over 60% in size. The conditions noted are these: Transcreener ADP fluorescence polarization; series mostly up to 50 µM. Summed up: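 FP readout: Orange Transcreener ADP2 tracer (4 nM) plus ADP antibody, read after 30 min at room temperature. Kinase step: 6.25 nM Clk4, 100 uM RS peptide, 1 uM ATP, pH 7.5, 1 h.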

Assay [16] addresses Ubiquitin carboxyl-terminal hydrolase 1 (Homo sapiens) (UniProt O94782). As to the kind of experiment: Inhibitors of USP1/UAF1: Pilot qHTS (AID 504865).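 Note: rhodamine fluorescence freed from ubiquitin-rhodamine substrate followed over time; top concentration of the series differs between compounds; % is set by controls: 0 for no effect and ±100 for the full control effect; nearly all actives have a fitted effect of over 35% in size.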 To be noted: purified USP1/UAF1, Ub-rhodamine cleavage fluorescence; series mostly up to 54.9 µM. Summed up: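 1nM USP1/UAF1 + cpd, 15 min RT; start w/ Ub-Rho 150nM final; kinetic FL 480/540 nm, 6 reads q60 s. Buffer 50mM HEPES pH 7.8, 0.5mM EDTA, 1mM TCEP, 0.01% Tween-20, 0.1 mg/ml BSA.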

The nature of assay [17]: Confirmation and Secondary Assay for Modulators of Hemoglobin Beta Chain Splicing at IVS2 654 locus (AID 910).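 Note: HeLa cells stably carrying EGFP split by mutant beta-globin IVS2-654 intron; per-well total GFP intensity by laser scanning cytometry after 2-day treatment; % of control where 0% means no effect.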 The conditions noted are these: HeLa EGFP-654 splicing reporter, GFP fluorescence, 48 h; series mostly up to 38.3 µM. An outline of the steps: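 Readout: per-well total peak green fluorescence (488 nm ex, 500–520 nm em) from objects 5–250 µm, reflecting correct splicing of an EGFP-654 reporter. Compounds were applied for 2 days at 37 °C to overnight-plated HeLa EGFP-654 cells; controls were DMSO and 500 nM IVS2-654 PNA.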

Assay [18] concerns the target Rap guanine nucleotide exchange factor 3 (Homo sapiens) (UniProt O95398). Put plainly: Confirmatory qHTS for agonist of cAMP-regulated guanine nucleotide exchange factor 3 (EPAC1) (AID 1645881).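 Note: EPAC1 catalysed release of BODIPY-GDP from Rap1B seen as fluorescence loss; 100% = effect of cAMP agonist control; nearly all actives have a fitted effect of over 75% in size.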 To be noted: EPAC1 Rap1B BODIPY-GDP exchange fluorescence; series mostly up to 154 µM.
[19] abbreviates: measured here: cell count channel max response.
Setting [20] is: measured here: lipid channel max response.

This is an account of results in PubChem BioAssay (NCATS).

Inconclusive results are not listed. Active and inactive are the calls of the source. Unless noted, calls come from the whole dose curve; as a rule, active = well fitted curve in the direction sought with a large enough effect; inconclusive = small, poorly fitted or top-dose-only effect, or another doubt; inactive = no such curve, though single readings can be large; an effect the other way counts as inactive or inconclusive.

Sequence of Rap guanine nucleotide exchange factor 3 (Homo sapiens) (O95398 whole entry, looked up): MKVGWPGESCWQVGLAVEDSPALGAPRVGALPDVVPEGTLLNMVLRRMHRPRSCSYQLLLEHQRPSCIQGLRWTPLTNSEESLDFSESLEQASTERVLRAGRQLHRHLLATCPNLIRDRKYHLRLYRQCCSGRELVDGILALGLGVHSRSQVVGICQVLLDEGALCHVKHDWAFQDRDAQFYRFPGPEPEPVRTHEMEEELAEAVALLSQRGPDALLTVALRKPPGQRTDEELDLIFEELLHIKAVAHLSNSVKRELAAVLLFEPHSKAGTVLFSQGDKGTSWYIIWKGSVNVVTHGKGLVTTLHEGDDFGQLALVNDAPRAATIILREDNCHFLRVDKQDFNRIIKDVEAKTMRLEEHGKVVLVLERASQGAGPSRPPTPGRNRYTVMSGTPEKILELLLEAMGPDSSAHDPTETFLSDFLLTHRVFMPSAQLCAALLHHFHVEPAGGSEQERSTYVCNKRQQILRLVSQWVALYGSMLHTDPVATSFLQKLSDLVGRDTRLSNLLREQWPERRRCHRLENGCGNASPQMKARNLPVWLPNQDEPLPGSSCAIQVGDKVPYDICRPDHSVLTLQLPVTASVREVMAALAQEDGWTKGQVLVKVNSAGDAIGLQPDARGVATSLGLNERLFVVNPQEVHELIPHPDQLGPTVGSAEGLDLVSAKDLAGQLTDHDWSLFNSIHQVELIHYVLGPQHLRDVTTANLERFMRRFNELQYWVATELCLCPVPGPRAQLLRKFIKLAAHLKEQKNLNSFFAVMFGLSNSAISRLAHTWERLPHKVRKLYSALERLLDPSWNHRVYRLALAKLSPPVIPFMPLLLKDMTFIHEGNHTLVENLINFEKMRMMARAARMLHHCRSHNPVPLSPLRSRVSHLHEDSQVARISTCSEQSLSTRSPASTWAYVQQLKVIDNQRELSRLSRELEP
Sequence of Dual specificity protein kinase CLK4 (Homo sapiens) (Q9HAZ1 whole entry, looked up): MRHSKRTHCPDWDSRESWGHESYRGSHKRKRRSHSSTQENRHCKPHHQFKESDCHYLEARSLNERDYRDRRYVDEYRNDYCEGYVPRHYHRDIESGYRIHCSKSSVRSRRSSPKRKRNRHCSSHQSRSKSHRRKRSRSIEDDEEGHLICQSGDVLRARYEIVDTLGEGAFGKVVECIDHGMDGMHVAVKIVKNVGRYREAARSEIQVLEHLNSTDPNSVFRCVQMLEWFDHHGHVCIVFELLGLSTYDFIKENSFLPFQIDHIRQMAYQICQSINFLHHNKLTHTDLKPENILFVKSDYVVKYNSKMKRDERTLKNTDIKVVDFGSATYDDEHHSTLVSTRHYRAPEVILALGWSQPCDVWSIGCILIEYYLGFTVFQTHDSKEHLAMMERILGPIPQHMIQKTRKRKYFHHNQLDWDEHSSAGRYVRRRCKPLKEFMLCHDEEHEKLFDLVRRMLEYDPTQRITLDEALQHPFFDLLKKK
Sequence of Ubiquitin carboxyl-terminal hydrolase 1 (Homo sapiens) (O94782 whole entry, looked up): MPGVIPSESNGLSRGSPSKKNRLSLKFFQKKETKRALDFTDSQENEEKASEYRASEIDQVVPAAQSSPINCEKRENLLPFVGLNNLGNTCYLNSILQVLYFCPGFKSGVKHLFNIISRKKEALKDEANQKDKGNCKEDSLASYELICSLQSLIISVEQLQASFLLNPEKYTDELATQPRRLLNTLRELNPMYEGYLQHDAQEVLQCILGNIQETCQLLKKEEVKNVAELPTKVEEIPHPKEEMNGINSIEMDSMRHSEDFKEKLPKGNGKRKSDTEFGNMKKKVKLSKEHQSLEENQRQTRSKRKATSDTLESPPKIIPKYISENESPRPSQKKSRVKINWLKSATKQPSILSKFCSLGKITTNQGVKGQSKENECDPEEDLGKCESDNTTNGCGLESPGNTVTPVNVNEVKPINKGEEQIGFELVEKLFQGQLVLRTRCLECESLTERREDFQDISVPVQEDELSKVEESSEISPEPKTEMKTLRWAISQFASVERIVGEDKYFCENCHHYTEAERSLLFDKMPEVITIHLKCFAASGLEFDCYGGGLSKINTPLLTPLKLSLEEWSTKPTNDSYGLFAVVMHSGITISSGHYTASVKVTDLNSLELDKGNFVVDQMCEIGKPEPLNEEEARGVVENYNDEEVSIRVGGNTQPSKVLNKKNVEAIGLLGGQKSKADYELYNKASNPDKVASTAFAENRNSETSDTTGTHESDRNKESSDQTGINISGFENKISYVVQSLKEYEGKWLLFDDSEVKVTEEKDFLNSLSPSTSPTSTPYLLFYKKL
Sequence of 3',5'-cyclic-AMP phosphodiesterase 4B (Homo sapiens) (Q07343 whole entry, looked up): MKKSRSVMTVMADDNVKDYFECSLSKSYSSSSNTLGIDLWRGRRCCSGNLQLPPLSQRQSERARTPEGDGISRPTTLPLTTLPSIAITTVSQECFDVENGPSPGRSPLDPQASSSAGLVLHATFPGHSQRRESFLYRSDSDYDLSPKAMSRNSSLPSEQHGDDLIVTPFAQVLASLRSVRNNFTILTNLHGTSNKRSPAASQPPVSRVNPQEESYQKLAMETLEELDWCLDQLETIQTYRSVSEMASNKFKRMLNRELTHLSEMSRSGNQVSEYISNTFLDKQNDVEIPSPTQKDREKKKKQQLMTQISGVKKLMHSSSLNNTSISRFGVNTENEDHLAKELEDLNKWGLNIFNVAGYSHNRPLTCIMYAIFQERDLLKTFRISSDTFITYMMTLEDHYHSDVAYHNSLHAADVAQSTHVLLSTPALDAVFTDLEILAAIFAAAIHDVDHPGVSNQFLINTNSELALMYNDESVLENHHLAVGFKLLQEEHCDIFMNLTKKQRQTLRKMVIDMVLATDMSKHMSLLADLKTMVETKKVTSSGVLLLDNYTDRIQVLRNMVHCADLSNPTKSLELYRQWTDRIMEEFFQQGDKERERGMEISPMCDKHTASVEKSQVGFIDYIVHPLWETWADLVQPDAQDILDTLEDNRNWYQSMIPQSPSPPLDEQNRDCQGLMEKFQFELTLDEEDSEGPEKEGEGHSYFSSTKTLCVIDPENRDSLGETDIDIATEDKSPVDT

Consider `COCCNc1ncnc2ccc(-c3ccc(N(C)C)cc3)cc12`, for which the Potency in assay [1] was > 11.4 µM (inactive); in assay [3], 0.251 µM (active); in [6] it was > 46 µM (inactive); in [7], > 46 µM (inactive); in assay [10] it was 7.94 µM (active); in [13], 8.91 µM (active). Also, the Potency in [14] is 10 µM (active). Further, the activity change, negative = inhibition was -29.4% (inactive) in [2], 4.01% (inactive) in [4] and -6.08% (inactive) in [12]. Besides, in assay [5], the activity, negative = inhibition is -5.06% (inactive). For the same compound, the Potency entry in [8], in assay [9], in [11], in assay [15] and in [16] was “inactive” in each case. For the same compound, the max response in assay [12] (setting [19]) was -1.3%; in assay [12] (setting [20]), -8.9%.

Consider `C=C[C@](C)(O)CCC1C(=C)CC(OC(C)=O)C2C(C)(C)CCCC12C` (some centres undefined), for which the Potency in assay [10] was 2.51 µM (active). Also, the Potency result in [11], in assay [17] and in assay [18] was “inactive” throughout. Moreover, the activity change, negative = inhibition in assay [12] was -0.933% (inactive). For the same compound, the max response in assay [12] (setting [19]) stood at 1.16%; in [12] (setting [20]), 0.207%.

In the case of `COc1ccccc1CNc1ncncc1-c1ccccc1OC`, the Potency in assay [1] was > 11.4 µM (inactive); in assay [6], > 46 µM (inactive); in [7] it was > 46 µM (inactive); in assay [10], 0.199 µM (active). Also, the values for the activity change, negative = inhibition in [2], in assay [4] and in assay [12] were -8.41% (inactive), -16.1% (inactive) and 6.17% (inactive), respectively. Besides, the activity, negative = inhibition in assay [5] was -9.32% (inactive). Also, the Potency entry in assay [8], in assay [11], in [16] and in [18] was “inactive” throughout. In addition, the max response in assay [12] (setting [19]) worked out at 3.98%; in assay [12] (setting [20]), 9.74%.

In the case of `COC(=O)CC1C2(C)CC34OC5(C)O[C@@]6(C7/C(=C(/OC)C(C)C)C(=O)OC(c8ccoc8)[C@@]7(C)C(OC(=O)C(C)C)C(OC)[C@]6(O5)[C@@]13C)C(OC)[C@]4(OC)C2OC(C)=O` (some centres undefined), the Potency in [10] was 2.51 µM (active). For the same compound, the Potency entry in assay [11], in assay [17] and in [18] was “inactive” in each case. Further, the activity change, negative = inhibition in assay [12] is -17.5% (inactive). For the same compound, the results for the max response in [12] (setting [19]) and in [12] (setting [20]) were 1.3% and -14.4%, respectively.

With `N#CCCn1c(=O)c(-c2cc(F)cc(F)c2)nc2cnc(Oc3ccccc3)nc21`, the Potency in assay [1] is > 11.4 µM (inactive); in assay [3] it was 2 µM (active); in assay [6], > 9.22 µM (inactive); in assay [7], > 46 µM (inactive). Further, the activity change, negative = inhibition in assay [2] is -18% (inactive); in assay [4], 1.84% (inactive); in assay [12], 7.78% (inactive). Further, the activity, negative = inhibition in [5] was -2.23% (inactive). The Potency entry in [8], in [9], in assay [13], in assay [14], in assay [15] and in [16] was “inactive” in each case. The max response amounted to 10.8% in [12] (setting [19]) and 17.1% in assay [12] (setting [20]).

Regarding `COc1ccc(-c2cc(=O)c3c(OC)c(OC)c(OC)c(OC)c3o2)cc1OC`, the Potency in [10] was 25.1 µM (active). Further, the Potency result in assay [11], in assay [17] and in assay [16] was “inactive” throughout. Further, the activity change, negative = inhibition in assay [12] was -10.1% (inactive). For the same compound, the values for the max response in assay [12] (setting [19]) and in [12] (setting [20]) were -11.8% and -19.5%, respectively.

Consider `COc1ccc2c(c1OC)C(=O)OC2C1c2c(cc3c(c2OC)OCO3)CCN1C` (centres undefined), for which the activity change, negative = inhibition is 11.6% [at 17.2 µM] (inactive) in assay [2], -3.27% [at 17.2 µM] (inactive) in [4] and 0.209% (inactive) in assay [12]. Also, in [5], the activity, negative = inhibition is 9.27% [at 17.2 µM] (inactive). Also, the Potency in assay [6] is > 20.6 µM (inactive). For the same compound, the max response in [12] (setting [19]) is -33.3%; in assay [12] (setting [20]), -33.7%.

Take `CN1CCc2c(cc(O)c(O)c2Cl)C(c2cccc(Cl)c2)C1` (centres undefined): the activity change, negative = inhibition in [12] was -5.99% (inactive). Besides, the max response was 26.1% in assay [12] (setting [19]) and 9.27% in assay [12] (setting [20]).
